Assay results reported in PubChem BioAssay (NCATS).
Records with an inconclusive call do not appear. Activity calls are given as the source filed them. The call rests on the fitted dose curve; in most records, active means well fitted inhibition curve with a large enough effect; inconclusive means small, poorly fitted or top-dose-only effect; inactive means no such curve, though single readings can be large or run the other way.

Biological target: Cytochrome P450 2C9 (Homo sapiens) (UniProt P11712)
Assay: qHTS Assay for Inhibitors and Substrates of Cytochrome P450 2C9 (AID 883); further: nearly all actives have a fitted effect of over 60% in size
Settings: recombinant CYP2C9, luciferin-H luminescence, 60 min; series mostly up to 57.1 µM; activity change, negative = inhibition: at the top concentration
Summary of the method: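 Signal: luciferase luminescence reporting luciferin produced by CYP2C9. Conditions: 10nM enzyme, Luciferin-H 100uM at KM, 25mM KPO4, 37C, 60 min NADPH-driven reaction. Reference: 57uM sulphaphenazole as 100% inhibition.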
On the % scale 0 is the no-effect control and ±100 the full control effect; potency means the concentration at half of the fitted maximal effect.

Chain of Cytochrome P450 2C9 (Homo sapiens) (P11712 whole entry, looked up): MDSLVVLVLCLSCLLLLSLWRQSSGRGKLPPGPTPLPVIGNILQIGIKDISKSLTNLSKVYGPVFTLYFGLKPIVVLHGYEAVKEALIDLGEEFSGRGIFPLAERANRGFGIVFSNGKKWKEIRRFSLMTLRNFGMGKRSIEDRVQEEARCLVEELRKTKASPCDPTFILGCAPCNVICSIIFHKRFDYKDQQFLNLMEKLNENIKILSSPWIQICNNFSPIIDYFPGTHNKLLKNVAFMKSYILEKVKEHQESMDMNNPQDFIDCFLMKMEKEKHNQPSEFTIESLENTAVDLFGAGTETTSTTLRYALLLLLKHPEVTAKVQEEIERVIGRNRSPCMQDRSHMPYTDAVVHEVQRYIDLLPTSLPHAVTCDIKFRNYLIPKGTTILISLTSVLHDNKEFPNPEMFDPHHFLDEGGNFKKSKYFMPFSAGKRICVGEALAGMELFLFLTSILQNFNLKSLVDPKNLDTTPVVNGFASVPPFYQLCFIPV

Row | Compound | Potency | activity change, negative = inhibition
1 | Cc1cc(-c2ccc(N=Nc3ccc4c(S(=O)(=O)O)cc(S(=O)(=O)O)c(N)c4c3O)c(C)c2)ccc1N=Nc1ccc2c(S(=O)(=O)O)cc(S(=O)(=O)O)c(N)c2c1O | 7.94 µM (active) | 
2 | O=C(O)Cc1cc(I)c(Oc2ccc(O)c(I)c2)c(I)c1 | 5.01 µM (active) | 
3 | O=C(O)Cc1nn(Cc2ccc(Br)cc2F)c(=O)c2ccccc12 |  | 174% (inactive)

Biological target: Cytochrome P450 3A4 (Homo sapiens) (UniProt P08684)
Assay: qHTS Assay for Inhibitors and Substrates of Cytochrome P450 3A4 (AID 884); further: nearly all actives have a fitted effect of over 50% in size
Settings: recombinant CYP3A4, Luciferin-PPXE luminescence; series mostly up to 57.1 µM; activity change, negative = inhibition: at the top concentration
Summary of the method: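 20 nM human CYP3A4 with 25 uM Luciferin-PPXE (at KM) in 200 mM KPO4, preincubated 10 min with compound; NADPH regeneration started a 60 min RT reaction. Luciferin detected by luminescence, normalized to 57 uM ketoconazole as full inhibition.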

Chain of Cytochrome P450 3A4 (Homo sapiens) (P08684 whole entry, looked up): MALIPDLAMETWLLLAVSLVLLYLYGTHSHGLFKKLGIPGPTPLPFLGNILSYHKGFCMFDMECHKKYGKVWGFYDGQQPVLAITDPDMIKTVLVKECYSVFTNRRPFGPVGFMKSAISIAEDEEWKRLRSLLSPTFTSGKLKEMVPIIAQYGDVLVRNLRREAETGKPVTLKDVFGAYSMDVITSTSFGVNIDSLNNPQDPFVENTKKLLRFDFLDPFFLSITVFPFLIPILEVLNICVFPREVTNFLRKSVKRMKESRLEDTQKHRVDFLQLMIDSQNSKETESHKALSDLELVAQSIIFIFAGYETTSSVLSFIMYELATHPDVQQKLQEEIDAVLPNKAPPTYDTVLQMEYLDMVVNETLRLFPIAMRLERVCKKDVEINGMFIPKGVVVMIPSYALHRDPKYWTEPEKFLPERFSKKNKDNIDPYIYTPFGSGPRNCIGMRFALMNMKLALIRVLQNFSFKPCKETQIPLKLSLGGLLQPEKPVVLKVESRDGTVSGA

Row | Compound | activity change, negative = inhibition | Potency
4 | N#Cc1ccc2c(c1)N(CCCN1CCC(O)CC1)c1ccccc1S2 | -6.48% (inactive) | 
5 | Cc1cc(-c2ccc(N=Nc3ccc4c(S(=O)(=O)O)cc(S(=O)(=O)O)c(N)c4c3O)c(C)c2)ccc1N=Nc1ccc2c(S(=O)(=O)O)cc(S(=O)(=O)O)c(N)c2c1O |  | 15.8 µM (active)
6 | CCCCC[C@H](O)/C=C/[C@H]1[C@H](O)CC(=O)[C@@H]1C/C=C\CCCC(=O)O | -15.1% (inactive) | 
7 | CC(=O)Oc1cccc2c1C(=O)c1c(OC(C)=O)cc(C(=O)O)cc1C2=O | -37% (inactive) | 
8 | CC1CCCC(C)N1NC(=O)c1ccc(Cl)c(S(N)(=O)=O)c1 (stereo not given) | -43.8% (inactive) | 
9 | C=CC(C)(O)CC/C=C(\C)CCC=C(C)C (stereo not given) | -10.4% (inactive) | 
10 | CC(=O)N=c1sc(S(N)(=O)=O)nn1C | -15.8% (inactive) | 
11 | O=C(O)[C@H]1C(=CCO)O[C@H]2CC(=O)N12 | -21.9% (inactive) | 
12 | CC1CCC(NC(=O)N(CCCl)N=O)CC1 (stereo not given) | -7.95% (inactive) | 
13 | CC(=O)[C@H]1CC[C@H]2[C@@H]3C=CC4=CC(=O)CC[C@@]4(C)[C@H]3CC[C@]12C | 114% [at 25.6 µM] (inactive) | 
14 | C=C1C(CCl)(CCl)C2(Cl)C(Cl)C(Cl)C1(Cl)C2(Cl)Cl (stereo not given) |  | 5.01 µM (active)
15 | CC(=O)Nc1ccc(OC(=O)c2ccccc2O)cc1 | -23.2% (inactive) | 
